Activity change, negative = inhibition data for 36 compounds are collected here from PubChem BioAssay (NCATS).

Inconclusive results are not listed. The source made the active and inactive calls. Calls follow the shape of the full dose curve.
% is scaled to controls: 0 for no effect and ±100 for the full control effect.

A short description of the first assay: qHTS Assay for Lipid Storage Modulators (AID 1519). The following applies: Drosophila S3 cells, BODIPY lipid droplet/cell ratio, laser cytometry; at 25.7 µM (top of the series); cells loaded with oleic acid. The method in brief:
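Cells seeded at 5,000 per well were treated with compounds over a concentration series and loaded with oleic acid (400 uM, as added). Lipid droplet fluorescence (488 nm excitation, 500-530 nm channel) was read by laser-scanning cytometry and normalized to 20 uM Triacsin C.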
(In general: In qHTS, concentration-response curves come from the screen itself.)
As for `CN(C(=O)CN(CCO)CC(=O)N(C)C(C)(C)Cc1ccccc1)C(C)(C)Cc1ccccc1`, the activity change, negative = inhibition is -12.5% (inactive).

As to `O=C1c2ccccc2C(=O)C1c1ccccc1`, the activity change, negative = inhibition is -0.708% (inactive).

Turning to `CNCCC=C1c2ccccc2CCc2ccccc21`, the activity change, negative = inhibition is -2% (inactive).

Take `CCN(CCCc1ccccc1)CCCc1ccccc1`: the activity change, negative = inhibition is -2.55% (inactive).

As for `Cc1cc(=O)n(-c2ccccc2)n1C`, the activity change, negative = inhibition was 1.11% (inactive).

As to `CN1CCN(C(c2ccccc2)c2ccccc2)CC1`, the activity change, negative = inhibition was -2.7% (inactive).

As to `CN(C)CC/C=C1\c2ccccc2Sc2ccc(Cl)cc21`, the activity change, negative = inhibition is -2% (inactive).

For the compound `CCCCOc1ccc(OCCCN2CCOCC2)cc1`, the activity change, negative = inhibition is -0.243% (inactive).

Consider `CC(=O)N(O)CCCCCNC(=O)CCC(=O)N(O)CCCCCNC(=O)CCC(=O)N(O)CCCCCN`, for which the activity change, negative = inhibition is -1.65% (inactive).

As for `CN1CCN(CCCN2c3ccccc3Sc3ccc(S(=O)(=O)N(C)C)cc32)CC1`, the activity change, negative = inhibition is -2.96% (inactive).

Take `CN1CCC(=C2c3ccccc3Sc3ccccc32)CC1`: the activity change, negative = inhibition is -2.77% (inactive).

Regarding `CCN(CC)C(=O)N1CCN(C)CC1`, the activity change, negative = inhibition is -0.935% (inactive).

Turning to `OC(CCN1CCCCC1)(c1ccccc1)c1ccccc1`, the activity change, negative = inhibition is -4.82% (inactive).

Regarding `C[C@H](O)C(=O)Nc1c(I)c(C(=O)NC(CO)CO)c(I)c(C(=O)NC(CO)CO)c1I`, the activity change, negative = inhibition is -3.5% (inactive).

As to `CCOC(=O)n1ccn(C)c1=S`, the activity change, negative = inhibition is -1.84% (inactive).

Consider `Cc1ccnc(NS(=O)(=O)c2ccc(N)cc2)n1`, for which the activity change, negative = inhibition is 2.4% (inactive).

With `Cc1c(N(C)CS(=O)(=O)O)c(=O)n(-c2ccccc2)n1C`, the activity change, negative = inhibition was 0.216% (inactive).

`CCn1cc(C(=O)O)c(=O)c2cnc(N3CCCC3)nc21`: the activity change, negative = inhibition is -3.05% (inactive).

Regarding `Nc1nc2ncc(CNc3ccc(C(=O)N[C@@H](CCC(=O)O)C(=O)O)cc3)nc2c(=O)[nH]1`, the activity change, negative = inhibition was -2.19% (inactive).

For the compound `CCCCOc1cc(C(=O)NCCN(CC)CC)c2ccccc2n1`, the activity change, negative = inhibition is -1.17% (inactive).

Take `CN(C)CCCOc1nn(Cc2ccccc2)c2ccccc12`: the activity change, negative = inhibition was -3.69% (inactive).

Regarding `COc1ccc(CCN2CCC(Nc3nc4ccccc4n3Cc3ccc(F)cc3)CC2)cc1`, the activity change, negative = inhibition was -7.48% (inactive).

For `NCCc1ccn[nH]1`, the activity change, negative = inhibition is -0.85% (inactive).

The assay is the same for the next values; noted with them: Drosophila S3 cells, BODIPY lipid droplet/cell ratio, laser cytometry; at 57.5 µM (top of the series); cells loaded with oleic acid.
For the compound `CN(C(=O)CN(CCO)CC(=O)N(C)C(C)(C)Cc1ccccc1)C(C)(C)Cc1ccccc1`, the activity change, negative = inhibition is 4.59% (inactive).

In the case of `O=C1c2ccccc2C(=O)C1c1ccccc1`, the activity change, negative = inhibition was 10.4% (inactive).

In the case of `CNCCC=C1c2ccccc2CCc2ccccc21`, the activity change, negative = inhibition was 7.28% (inactive).

For `CCN(CC)CCOC(=O)C(c1ccccc1)C1CCCCC1` (stereo not drawn), the activity change, negative = inhibition was -0.866% (inactive).

Consider `CC(Cc1cccc(C(F)(F)F)c1)NCCOC(=O)c1ccccc1` (stereo not drawn), for which the activity change, negative = inhibition was -1.3% (inactive).

In the case of `CCN(CCCc1ccccc1)CCCc1ccccc1`, the activity change, negative = inhibition is 3.79% (inactive).

Consider `Cc1cc(=O)n(-c2ccccc2)n1C`, for which the activity change, negative = inhibition was 0.266% (inactive).

In the case of `CN1CCN(C(c2ccccc2)c2ccccc2)CC1`, the activity change, negative = inhibition is 7.26% (inactive).

Regarding `CCOc1ccc(Cc2nccc3cc(OCC)c(OCC)cc23)cc1OCC`, the activity change, negative = inhibition is -21.1% (inactive).

On to `CN(C)CC/C=C1\c2ccccc2Sc2ccc(Cl)cc21`, for which the activity change, negative = inhibition is 8.38% (inactive).

For the compound `CC(=O)N(O)CCCCCNC(=O)CCC(=O)N(O)CCCCCNC(=O)CCC(=O)N(O)CCCCCN`, the activity change, negative = inhibition was 6.43% (inactive).

For the compound `C/C=C/c1ccc(OC)cc1`, the activity change, negative = inhibition is 9.09% (inactive).

On to `COc1cc(OC)cc(OC)c1`, for which the activity change, negative = inhibition was 0.768% (inactive).

As for `O=C(OCC(O)CO)c1ccccc1Nc1ccnc2cc(Cl)ccc12` (stereo not drawn), the activity change, negative = inhibition is 0.748% (inactive).

Regarding `CN1CCC(=C2c3ccccc3Sc3ccccc32)CC1`, the activity change, negative = inhibition is 13.8% (inactive).

Turning to `CCCCc1nc(Cl)c(CO)n1Cc1ccc(-c2ccccc2-c2nn[nH]n2)cc1`, the activity change, negative = inhibition is 9.33% (inactive).

As to `CCN(CC)C(=O)N1CCN(C)CC1`, the activity change, negative = inhibition is 4.02% (inactive).

Regarding `OC(CCN1CCCCC1)(c1ccccc1)c1ccccc1`, the activity change, negative = inhibition was 3.44% (inactive).

In the case of `OCc1ccccc1O`, the activity change, negative = inhibition was 1.86% (inactive).

Turning to `Oc1c(I)cc(I)c2cccnc12`, the activity change, negative = inhibition was -2.05% (inactive).

Turning to `CCOC(=O)n1ccn(C)c1=S`, the activity change, negative = inhibition was 8.2% (inactive).

For `Cc1ccnc(NS(=O)(=O)c2ccc(N)cc2)n1`, the activity change, negative = inhibition was 7.92% (inactive).

`Cc1c(N(C)CS(=O)(=O)O)c(=O)n(-c2ccccc2)n1C`: the activity change, negative = inhibition was 9.06% (inactive).

Consider `CCCC(=O)Nc1ccc(OCC(O)CNC(C)C)c(C(C)=O)c1` (stereo not drawn), for which the activity change, negative = inhibition is 5.02% (inactive).

As to `Nc1nc2ncc(CNc3ccc(C(=O)N[C@@H](CCC(=O)O)C(=O)O)cc3)nc2c(=O)[nH]1`, the activity change, negative = inhibition is 8.45% (inactive).

On to `CCCCOc1cc(C(=O)NCCN(CC)CC)c2ccccc2n1`, for which the activity change, negative = inhibition was 1.92% (inactive).

With `CO/N=C1\CN(c2nc3c(cc2F)c(=O)c(C(=O)O)cn3C2CC2)CC1CN` (stereo not drawn), the activity change, negative = inhibition was 8.95% (inactive).

`c1ccc(-c2ccc(C(c3ccccc3)n3ccnc3)cc2)cc1` (stereo not drawn): the activity change, negative = inhibition is 13.6% (inactive).

`CC[N+](CC)(CCNC(=O)C(=O)NCC[N+](CC)(CC)Cc1ccccc1Cl)Cc1ccccc1Cl`: the activity change, negative = inhibition was 1.97% (inactive).

With `COc1ccc(CCN2CCC(Nc3nc4ccccc4n3Cc3ccc(F)cc3)CC2)cc1`, the activity change, negative = inhibition was 12.8% (inactive).
